TDP1 block: blocks human tyrosyl-DNA phosphodiesterase 1 | Q9NUW8 | recombinant TDP1, AlphaScreen DNA substrate cleavage | Potency, µM (top dose mostly 130 µM), inactives show at the highest dose activity change, negative = inhibition, actives largely listed as inhibitors | 350,000 tested, 0.28% active; further: potency means the concentration at half of the fitted maximal effect; nearly all actives have a fitted effect of over 40% in size
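Recombinant E. coli-expressed Tdp1 (1 nM) preincubated with compound 15 min at RT, then 5'-biotin/3'-phosphotyrosine-FITC DNA substrate (15 nM) added for 5 min. AlphaScreen beads (10 ug/ml) added, 10 min RT; tyrosine-FITC cleavage read as signal loss.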
IL1B secr inh: inflammasome signaling inhibition, IL-1 beta readout. THP-1 LPS/ATP IL-1B secretion, AlphaLISA, 16 h; stronger effect = lower value. activity change, % at 57.5 µM. 360,000 tested, 4.7% active. AID 743279; in the data active means activity change below about -50%; inconclusive means mostly about -30% to -49%
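THP-1 cells pretreated 1 hr with compounds (up to 57.5 uM final), then stimulated with LPS (250 ng/mL final) plus ATP (1.25 mM final); secreted IL-1B measured by AlphaLISA after 16 hr, decreased signal indicating inhibition.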
DT40 TDP1 no CPT: qHTS for Inhibitors of human tyrosyl-DNA phosphodiesterase 1 (TDP1): qHTS in cells in absence of CPT | Potency, µM (series often up to 46.2 µM), for the others: top-dose activity change, negative = growth inhibition, usual class: inhibitors | DT40 Tdp1-/- hTDP1 cells, no CPT, ATP luminescence, 48 h | AID 686978, 2013 | 420,000 tested, 15% active; further: potency means the concentration at half of the fitted maximal effect; nearly all actives have a fitted effect of over 55% in size
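Luminescent ATP content (CellTiter-Glo) served as the growth readout. Knockout chicken DT40 cells expressing human TDP1 were exposed to compounds without camptothecin for a minimum 48 hr at 37 °C.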
TDP1 cell CPT: growth inhibition of DT40 Tdp1-/-;hTDP1 cells with camptothecin (screen for TDP1 inhibitors). Potency, µM (doses to about 46.2 µM), for inactives: top-dose activity change, negative = growth inhibition, actives largely listed as inhibitors. 420,000 tested, 12% active. chicken DT40 Tdp1-/-;hTDP1 cells + 20 nM CPT, ATP luminescence, 48 h. AID 686979; further: potency means the concentration at half of the fitted maximal effect; nearly all actives have a fitted effect of over 55% in size
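Cell growth measured by CellTiter-Glo luminescence after a minimum 48 h, 37 C compound exposure with 20 nM CPT in Tdp1-knockout DT40 cells stably expressing hTDP1, seeded 400/well; qHTS titration format.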
CtBP-E1A inh: CtBP/E1A binding inhibition. activity change, % (test concentration not listed). AlphaScreen GST-E1A/His-CtBP binding, 1536-well; stronger effect = lower value. 340,000 tested, 0.49% active; in the data active means activity change below about -65%; inconclusive means mostly about -30% to -63%
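GST-E1A and His-tagged CtBP (125 nM each as 5X stock) were preincubated with pin-transferred compound for 2 h at 37 °C in the dark, then glutathione donor and nickel acceptor beads were added for 1 h before AlphaScreen reading.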
Six1-Eya2 inh: Six1/Eya2 interaction inhibition; 360,000 tested, 0.56% active; activity change, % (concentration not given with the values); AlphaScreen GST-Six1/His-Eya2 binding, biochemical; stronger effect = lower value; AID 651725; in the data active means activity change below about -65%; inconclusive means mostly about -30% to -63%
Target sequence (O00167 whole entry, looked up): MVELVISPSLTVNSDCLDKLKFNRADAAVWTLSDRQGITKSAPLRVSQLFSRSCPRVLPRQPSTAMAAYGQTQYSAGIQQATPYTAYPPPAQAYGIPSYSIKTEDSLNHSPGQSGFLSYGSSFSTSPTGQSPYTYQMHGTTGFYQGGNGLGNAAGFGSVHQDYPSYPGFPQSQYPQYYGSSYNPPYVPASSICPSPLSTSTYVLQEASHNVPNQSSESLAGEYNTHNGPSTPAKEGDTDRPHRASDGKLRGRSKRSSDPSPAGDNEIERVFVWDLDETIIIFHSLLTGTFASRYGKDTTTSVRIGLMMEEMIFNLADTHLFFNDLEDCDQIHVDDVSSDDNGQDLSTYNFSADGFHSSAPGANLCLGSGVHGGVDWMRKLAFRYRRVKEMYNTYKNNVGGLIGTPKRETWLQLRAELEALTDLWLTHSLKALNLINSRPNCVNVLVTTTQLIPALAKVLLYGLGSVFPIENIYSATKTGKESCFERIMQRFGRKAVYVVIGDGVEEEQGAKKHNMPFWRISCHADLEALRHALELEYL
Target sequence (Q15475 whole entry, looked up): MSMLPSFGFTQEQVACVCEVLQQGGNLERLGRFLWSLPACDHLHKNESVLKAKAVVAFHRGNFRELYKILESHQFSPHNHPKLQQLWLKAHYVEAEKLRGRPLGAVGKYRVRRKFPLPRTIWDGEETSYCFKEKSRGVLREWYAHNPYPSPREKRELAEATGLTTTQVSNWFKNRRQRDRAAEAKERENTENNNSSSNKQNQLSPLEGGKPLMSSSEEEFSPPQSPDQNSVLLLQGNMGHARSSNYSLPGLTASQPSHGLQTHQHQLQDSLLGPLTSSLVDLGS
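Compounds are tested against tagged Six1 and Eya2 proteins bridged by glutathione donor and nickel acceptor beads; after a one-hour incubation at 37 °C without light, AlphaScreen emission is recorded.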
An asterisk follows results filed as active; ? = inconclusive; · = no result given; ! = a repeat was not active; [ ] = dose if it differs, or a comment. Most compounds without a hit are left out; they make up all but 18% or so of the library. Unless noted, the call rests on the fitted dose curve; in most records, active means well fitted curve in the direction sought with a large enough effect; inconclusive means small, poorly fitted or top-dose-only effect, or another doubt; inactive means no such curve, though single readings can be large; an effect the other way counts as inactive or inconclusive. On the % scale 0 is the no-effect control and ±100 the full control effect.

SMILES	TDP1 block	IL1B secr inh	DT40 TDP1 no CPT	TDP1 cell CPT	CtBP-E1A inh	Six1-Eya2 inh
COc1ccc(CCN2C(=O)c3ccccc3NC2c2cc(Cl)c(O)c(OC)c2)cc1 (stereo not given)	-3%	29	4.1µM*	4.6µM*	-3	-15
COc1ccc(OC)c(C(=O)CN2CCN(S(=O)(=O)c3ccc(Br)cc3)CC2)c1	0%	-12	-18%	-11%	3	0
COC(=O)c1cc(-c2ccc(Cl)cc2)n[nH]1	8%	-1	-26%	?	·	5
Cc1cc(OC(C)C(=O)Nc2cccc(-c3nc4ccccc4o3)c2)cc(C)c1Cl (stereo not given)	-13%	·	16µM*	?	·	·
CCOC(=O)c1c(-c2ccc(OC)cc2)csc1NC(=O)C1CCCO1 (stereo not given)	-1%	-20	?	?	0	4
CC1(C(=O)Nc2cccc3c2CCCC3)CCN1C(=O)Cc1ccccc1Cl (stereo not given)	·	-22	?	?	5	3
O=C(CCC(=O)OCC(=O)c1ccc(C(F)(F)F)cc1)OCC(=O)c1ccc(C(F)(F)F)cc1	·	13	3%	9%	17	-6
N/C(=N\S(=O)(=O)c1cccs1)c1ccccc1	5%	-15	-16%	-6%	-1	9
CCSc1nnc(NC(=O)c2csc(C)c2)s1	5%	10	-11%	-16%	8	-1
O=C(Nc1cccnc1)c1ccc(Cl)c(S(=O)(=O)N2CCOCC2)c1	14%	51	1%	?	3	8
O=C(NCc1ccccc1)c1nn(-c2ccccc2)nc1CO	5%	·	?	-28%	·	·
COc1ccc(OC)c(-c2cc(C(=O)O)c3cc4ccccc4cc3n2)c1	·	13	-3%	-2%	-24	7
CC(C)Oc1ccc(CNC(=O)C2CCN(C(=O)N3CCOc4ccc(Cl)cc43)CC2)cc1	9%	·	6.5µM*	6.5µM*	·	·
COc1ccc(S(=O)(=O)Nc2cc3c4c(c2)CC(=O)N4CCC3)cc1C	1%	19	?	?	-1	0
CCc1ccc2[nH]c(O)c(N=NC3=NC(=O)CS3)c2c1	4%	37	1.8µM*	2.6µM*	0	-3
O=C(COc1cccc(C(F)(F)F)c1)Nc1ccc(S(=O)(=O)N2CCCCC2)cc1	·	?	26µM*	?	-12	0
CCCCNC(=O)CCn1c(=O)c2cccn2c2ccc(F)cc21	5%	-4	?	?	1	-5
Clc1ccc(C[n+]2cc(-c3ccccc3)n3c2CCCCC3)c(Cl)c1	4%	-91*	0.26µM*	0.46µM*	1	0
Cc1ccc(CN2CCC(c3cc(-c4ccc(Cl)cc4)n[nH]3)CC2)cc1	·	-97*	15µM*	16µM*	3	-5
O=C(CCCn1c(=O)c2sccc2n(Cc2ccc(F)cc2)c1=O)NCc1ccco1	3%	34	21µM*	26µM*	42	1
CC(Sc1nc(N(C)C)nc(N2CCOCC2)n1)C(=O)Nc1ccccc1 (stereo not given)	1%	9	7.3µM*	-26%	-1	-10
CCOc1ccc(-c2cc(C(=O)N/N=C/c3cccnc3)c3ccccc3n2)cc1	2%	23	1.8µM*	2.3µM*	6	-10
CCCCCCCCCC(=O)N[C@H](CN1CCOCC1)[C@H](O)c1ccccc1	7%	-13	23µM*!	?	-12	5
COc1cc(NC(=O)c2n[nH]c(=O)c3ccccc23)cc(OC)c1	5%	-6	-6%	-11%	·	-9
OC[C@@H]1CN(Cc2ccc(F)cc2)C[C@H](n2cnc3c(N4CCN(c5ccccc5)CC4)ncnc32)O1	·	-1	10µM*	18µM*	?	?
CCOc1ccc(-c2c(C(=O)N/N=C/c3ccccc3)nnn2-c2nonc2N)cc1	·	5	-19%	-9%	-9	3
CCC1(CC)NC(=O)N(CC(=O)OCC(=O)NC(=O)c2ccccc2OC)C1=O	0%	5	-17%	-9%	3	0

Screens: PubChem, National Center for Advancing Translational Sciences (NCATS)
